Reference: the supplement of paper PMC8975748
Structures can show the parent of a compound that is named as a salt. ± gives the standard deviation of the averaged measurements.

Tests used:
[1] = system: Saccharomyces cerevisiae BY4741 SeMeCo community; assay: mean cell size (pixel area) (pixels); higher = larger cells; conditions: 10 µM; 24 h; SM minimal medium
Procedure, shortened: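 Plates of 384 wells were acoustically predosed with drug at a final 10 µM in SM medium, and 70 µl of a Saccharomyces cerevisiae BY4741 preculture diluted from OD600 = 1.0 to OD600 = 0.3 was added for 24 h. The yeast formed a four-plasmid fluorescent community in which each plasmid complements one auxotrophy and carries a fluorescent marker. Fixed cells were imaged by automated confocal microscopy and analysed in Harmony for mean cell pixel area per well. Values are means of 3 replicates. Same SeMeCo high-content imaging drug screen: Selleck FDA-approved drugs at 10 µM, 24 h in SM medium, 384-well plates, 3 replicates.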

[2] = system: Saccharomyces cerevisiae BY4741 SeMeCo community; assay: z-score of prototroph abundance vs DMSO median; higher = larger share of this subpopulation than in DMSO controls; conditions: 10 µM; 24 h; SM minimal medium; subpopulation (auxotrophy): Prototroph
Procedure, shortened: (§1)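 A Saccharomyces cerevisiae BY4741 community carried four plasmids, each restoring one auxotrophy and encoding a distinct fluorescent protein. It was pre-grown overnight to OD600 1.0, diluted to 0.3, and 70 µl was added to 384-well plates acoustically predosed with library drugs (10 µM final), then grown 24 h in minimal SM medium. Cells were paraformaldehyde-fixed and imaged by automated confocal microscopy, with single-auxotroph fluorescent strains setting thresholds and autofluorescence correction. Each subpopulation's abundance was scored as a z-score against the vehicle-well median.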

[3] = system: Saccharomyces cerevisiae BY4741 SeMeCo community; assay: z-score of subpopulation abundance vs DMSO median, subpopulation auxotrophic for M; higher = larger share of this subpopulation than in DMSO controls; conditions: 10 µM; 24 h; SM minimal medium; subpopulation (auxotrophy): M
Procedure, shortened: as §1

[4] = system: Saccharomyces cerevisiae BY4741 SeMeCo community; assay: z-score of subpopulation abundance vs DMSO median, subpopulation auxotrophic for L; higher = larger share of this subpopulation than in DMSO controls; conditions: 10 µM; 24 h; SM minimal medium; subpopulation (auxotrophy): L
Procedure, shortened: as §1

[5] = system: Saccharomyces cerevisiae BY4741 SeMeCo community; assay: z-score of subpopulation abundance vs DMSO median, subpopulation auxotrophic for U; higher = larger share of this subpopulation than in DMSO controls; conditions: 10 µM; 24 h; SM minimal medium; subpopulation (auxotrophy): U
Procedure, shortened: as §1

[6] = system: Saccharomyces cerevisiae BY4741 SeMeCo community; assay: z-score of subpopulation abundance vs DMSO median, subpopulation auxotrophic for LU; higher = larger share of this subpopulation than in DMSO controls; conditions: 10 µM; 24 h; SM minimal medium; subpopulation (auxotrophy): LU
Procedure, shortened: as §1

[7] = system: Saccharomyces cerevisiae BY4741 SeMeCo community; assay: z-score of subpopulation abundance vs DMSO median, subpopulation auxotrophic for LM; higher = larger share of this subpopulation than in DMSO controls; conditions: 10 µM; 24 h; SM minimal medium; subpopulation (auxotrophy): LM
Procedure, shortened: as §1

[8] = system: Saccharomyces cerevisiae BY4741 SeMeCo community; assay: z-score of subpopulation abundance vs DMSO median, subpopulation auxotrophic for HM; higher = larger share of this subpopulation than in DMSO controls; conditions: 10 µM; 24 h; SM minimal medium; subpopulation (auxotrophy): HM
Procedure, shortened: as §1

[9] = system: Saccharomyces cerevisiae BY4741 SeMeCo community; assay: z-score of subpopulation abundance vs DMSO median, subpopulation auxotrophic for UM; higher = larger share of this subpopulation than in DMSO controls; conditions: 10 µM; 24 h; SM minimal medium; subpopulation (auxotrophy): UM
Procedure, shortened: as §1

[10] = system: Saccharomyces cerevisiae BY4741 SeMeCo community; assay: z-score of subpopulation abundance vs DMSO median, subpopulation auxotrophic for HL; higher = larger share of this subpopulation than in DMSO controls; conditions: 10 µM; 24 h; SM minimal medium; subpopulation (auxotrophy): HL
Procedure, shortened: as §1

[11] = system: Saccharomyces cerevisiae BY4741 SeMeCo community; assay: z-score of subpopulation abundance vs DMSO median, subpopulation auxotrophic for HLU; higher = larger share of this subpopulation than in DMSO controls; conditions: 10 µM; 24 h; SM minimal medium; subpopulation (auxotrophy): HLU
Procedure, shortened: as §1

[12] = system: Saccharomyces cerevisiae BY4741 SeMeCo community; assay: z-score of subpopulation abundance vs DMSO median, subpopulation auxotrophic for HLM; higher = larger share of this subpopulation than in DMSO controls; conditions: 10 µM; 24 h; SM minimal medium; subpopulation (auxotrophy): HLM
Procedure, shortened: as §1

[13] = system: Saccharomyces cerevisiae BY4741 SeMeCo community; assay: z-score of subpopulation abundance vs DMSO median, subpopulation auxotrophic for HUM; higher = larger share of this subpopulation than in DMSO controls; conditions: 10 µM; 24 h; SM minimal medium; subpopulation (auxotrophy): HUM
Procedure, shortened: as §1

[14] = system: Saccharomyces cerevisiae BY4741 SeMeCo community; assay: z-score of subpopulation abundance vs DMSO median, subpopulation auxotrophic for LUM; higher = larger share of this subpopulation than in DMSO controls; conditions: 10 µM; 24 h; SM minimal medium; subpopulation (auxotrophy): LUM
Procedure, shortened: as §1

[15] = system: Saccharomyces cerevisiae BY4741 SeMeCo community; assay: z-score of subpopulation abundance vs DMSO median, subpopulation auxotrophic for HLUM; higher = larger share of this subpopulation than in DMSO controls; conditions: 10 µM; 24 h; SM minimal medium; subpopulation (auxotrophy): HLUM
Procedure, shortened: as §1

[16] = system: Saccharomyces cerevisiae BY4741 SeMeCo community; assay: z-score of subpopulation abundance vs DMSO median, subpopulation auxotrophic for HU; higher = larger share of this subpopulation than in DMSO controls; conditions: 10 µM; 24 h; SM minimal medium; subpopulation (auxotrophy): HU
Procedure, shortened: as §1

[17] = system: Saccharomyces cerevisiae BY4741 SeMeCo community; assay: z-score of subpopulation abundance vs DMSO median, subpopulation auxotrophic for H; higher = larger share of this subpopulation than in DMSO controls; conditions: 10 µM; 24 h; SM minimal medium; subpopulation (auxotrophy): H
Procedure, shortened: as §1

| SMILES | mean cell size [1] | z-score of prototroph abundance [2] | z-score of subpopulation abundance [3] | z-score of subpopulation abundance [4] | z-score of subpopulation abundance [5] | z-score of subpopulation abundance [6] | z-score of subpopulation abundance [7] | z-score of subpopulation abundance [8] | z-score of subpopulation abundance [9] | z-score of subpopulation abundance [10] | z-score of subpopulation abundance [11] | z-score of subpopulation abundance [12] | z-score of subpopulation abundance [13] | z-score of subpopulation abundance [14] | z-score of subpopulation abundance [15] | z-score of subpopulation abundance [16] | z-score of subpopulation abundance [17] |
| --- | --- | --- | --- | --- | --- | --- | --- | --- | --- | --- | --- | --- | --- | --- | --- | --- | --- |
| Nc1ccc2cc3ccc(N)cc3nc2c1 [Proflavine] | 12.11 ± 0.034 | 6.61 | 2.16 | -7.48 | -7.03 | -7.09 | -5.35 | 2.14 | -7.18 | -3.92 | -4.19 | -2.42 | -4.57 | -4.39 | -1.99 |  |  |
| CO[C@H]1C[C@@H]2CC[C@@H](C)[C@@](O)(O2)C(=O)C(=O)N2CCCC[C@H]2C(=O)O[C@H]([C@H](C)C[C@@H]2CC[C@H](n3cnnn3)[C@H](OC)C2)CC(=O)[C@H](C)/C=C(\C)[C@@H](O)[C@@H](OC)C(=O)[C@H](C)C[C@H](C)/C=C/C=C/C=C/1C [Zotarolimus(ABT-578)] | 13.94 ± 0.041 | -17.5 | -0.02 | 0.32 |  | 3.23 | 2.28 | 23.2 | 7.28 | 15.7 | 18.8 | 18.4 | 22.3 | 5.72 | 31.4 | 23.5 |  |
| CO[C@H]1O[C@@H]2O[C@@]3(C)CC[C@H]4[C@H](C)CC[C@@H]([C@H]1C)[C@@]24OO3 [Artemether] | 12.05 ± 0.027 | 1.17 | -4.52 | -0.43 |  | -0.14 | -1.32 | -2 | -0.57 | -0.28 | -0.85 | -0.27 | -0.53 | -0.58 | 0.11 | 0.26 | 2.67 |
| CCOc1cc(N)c([N+](=O)[O-])cc1C(=O)NC1CCN(CC2CC=CCC2)CC1 (stereo unspecified) [Cinitapride Hydrogen Tartrate] | 12.3 ± 0.2 | -1.19 | 0.87 | -0.2 |  | 0.88 | 0.4 | 0.24 | 1.35 | -0.01 | 0.47 | -0.29 | 1.26 | 0.94 | 0.5 | 0.74 |  |
| O=C(c1ccc(OCCN2CCCCC2)cc1)c1c(-c2ccc(O)cc2)sc2cc(O)ccc12 [Raloxifene HCl] | 12.2 ± 0.27 | 0.44 | 0.58 | 1.28 |  | -1.4 | 1.33 | 0.58 | -0.85 | 0.66 | -0.29 | -0.47 | 0.06 | -0.24 | -0.56 | -1.43 | 0.59 |
| Cc1ccccc1C(OCCN(C)C)c1ccccc1 (stereo unspecified) [Orphenadrine Citrate] | 12.2 ± 0.14 | 0.04 | -0.02 | -0.09 | 0.9 | 0.36 | -0.43 | -0.64 | 0.14 | -1.07 | 0.33 | -0.97 | -0.13 | 0.36 | -0.1 |  | -0.33 |
| C[C@]12CC[C@@H]3c4ccc(O)cc4CC[C@H]3[C@@H]1CCC2=O [Estrone] | 12.48 ± 0.098 | 0.49 | -0.44 | 0.44 | -0.57 | 0.11 | 0.03 | -0.17 | -0.49 | -0.05 | -0.08 | -0.39 | -0.46 | -0.12 | -0.85 |  | -0.34 |
| Clc1ccc(CSC(Cn2ccnc2)c2ccc(Cl)cc2Cl)cc1 (stereo unspecified) [Sulconazole Nitrate] | 12.1 ± 0.16 | -9.61 | -2.96 | -0.34 | 1.17 | -2.59 | -2.53 | 2.74 | 5.19 | 11 | 7.54 | 24.7 | 6.12 | 0.84 | 10.5 |  | 22 |
| COc1nc2ccc(Br)cc2cc1[C@@H](c1ccccc1)[C@@](O)(CCN(C)C)c1cccc2ccccc12 [Bedaquiline fumarate] | 11.2 ± 0.16 |  | -0.55 | -0.13 |  | 0.86 | 0.49 | 0.33 | 4.1 | 0.4 | 0.68 | -0.14 | 1.74 | 3.68 | 1.29 | 1.44 | 1.1 |
| C[C@@H]1C/C=C/C=C/C=C/C=C/[C@H](O[C@@H]2O[C@H](C)[C@@H](O)[C@H](N)[C@@H]2O)C[C@@H]2O[C@](O)(C[C@@H](O)C[C@H]3O[C@@H]3/C=C/C(=O)O1)C[C@H](O)[C@H]2C(=O)O [Natamycin] | 12.31 ± 0.094 |  | -8.99 | 1.74 | 4.12 | 8.63 | 2.04 | 8.62 | 9.97 |  | 22.7 | 38.1 | 25.6 |  | 40.5 | 33.6 | 12.5 |
| CCn1cc(C(=O)O)c(=O)c2cnc(N3CCNCC3)nc21 [Pipemidic acid] | 12 ± 0.14 | -0.62 | 0.72 | -0.32 | 0.77 | 0.45 | 0.15 | 0.81 | 0.86 |  | -0.49 | -0.37 | 0.55 |  | 0.28 | -0.06 | -1.07 |
| O=c1[nH]c2ccccc2n1CCN1CCN(c2cccc(C(F)(F)F)c2)CC1 [Flibanserin] | 12.25 ± 0.046 | 0.65 | -0.31 | -0.73 | 0.4 | -0.2 | -0.37 | -0.79 | 0.43 | -0.75 | -0.49 | -0.86 | -0.15 | -0.43 | -0.98 |  | -0.96 |
| O=C(c1ccccc1)c1ccc2n1CCC2C(=O)O (stereo unspecified) [Ketorolac tromethamine salt] | 12.3 ± 0.19 | 0.48 | 0.27 | 0.3 | -0.92 | -0.75 | -0.1 | -0.41 | -0.28 | -0.19 | -0.16 | -0.09 | -0.75 | -0.12 | -0.11 |  | 0.35 |
